Screening data deposited in PubChem BioAssay by National Center for Advancing Translational Sciences (NCATS).
CHX counter: Cycloheximide Counterscreen for Small Molecule Inhibitors of Shiga Toxin | AID 2314, 2010 | cell reporter, cycloheximide protein synthesis inhibition counterscreen | hit rate 12% among 300,000 | max response, %; in the data active = max response mostly above about 13%, no sharp cut-off; inactive = mostly below about 14%; note: read at 38.3 µM for the half of the compounds with a filed dose; 0% is about no effect
Pf growth 96h: Primary qHTS for delayed death inhibitors of the malarial parasite plastid, 96 hour incubation | P. falciparum luciferase reporter growth, 96 h | Potency, µM (titrated, usually from 28.7 µM), without a hit: at the highest dose activity change, negative = inhibition, usual class: inhibitors | hit rate 6.9% among 320,000 | AID 504834, 2011; note: potency is the fitted concentration of half-maximal effect; % is set by controls: 0 for no effect and ±100 for the full control effect
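Delayed-death screen, second-generation endpoint: infected erythrocytes, 2% hematocrit, 0.05% parasitemia final; 96 hours at 37 C, 5% CO2; luciferase detection reagent; luminescence decrease equals reduced growth.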
Shiga inhibitor: A qHTS for Small Molecule Inhibitors of Shiga Toxin; Vero cells, Shiga toxin protein synthesis inhibition reporter; inhibition, % at 38.7 µM; hit rate 9.2% among 290,000; AID 2315, 2010; in the data active = inhibition mostly above about 28%, no sharp cut-off; inactive = mostly below about 43%; note: 0% is about no effect
HCMV antiviral: qHTS Assay for inhibitors of the human cytomegalovirus (HCMV) | HFF cells, HCMV-luciferase reporter, 72 h; stronger effect = lower value | activity change, negative = inhibition, % at 57.5 µM | hit rate 4.5% among 410,000; in the data active = activity change below about -60%; inconclusive = no clear call, values can overlap the other calls; inactive = above about -39%; note: % is set by controls: 0 for no effect and ±100 for the full control effect
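Steps: HFFs plated, 16 h 37C; compounds added; HCMV-luciferase added to MOI 1 PFU/cell; 72 h 37C; OneGlo reagent, 5 min room temperature; luminescence read, normalized to controls.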
HCV inh: qHTS Assay for Inhibitors of Hepatitis C Virus (HCV); Huh7.5.1 HCVcc-Cre infection, luciferase reporter, 44 h; Potency, µM (highest dose often 41.8 µM), for the others: top-dose activity change, negative = inhibition, hits mostly inhibitors; hit rate 3.4% among 340,000; note: potency is the fitted concentration of half-maximal effect; % is set by controls: 0 for no effect and ±100 for the full control effect
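After 44 h co-culture of compound, cells and HCVcc-Cre (~0.5 moi), substrate is added for 15 min at room temperature and luciferase measured over 15 sec. Cells were seeded at 1,000/well and pre-cultured 4 h.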
Pf growth 48h: Primary qHTS for delayed death inhibitors of the malarial parasite plastid, 48 hour incubation | P. falciparum luciferase growth in erythrocytes, 48 h | Potency, µM (series often up to 28.7 µM), without a hit: at the top dose activity change, negative = inhibition, hits mostly inhibitors | hit rate 5.9% among 310,000; note: potency is the fitted concentration of half-maximal effect; % is set by controls: 0 for no effect and ±100 for the full control effect
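Luminescence readout; reporter = integrated firefly luciferase in P. falciparum. RBC culture at 2% hematocrit, 0.1% parasitemia final, 37 C/5% CO2; decreased signal taken as growth inhibition.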
The depositor's hits bear a star; [ ] = dose if it differs, or a comment. A selection: hits, their analogues and other compounds. The true share with any hit is near 21%. Unless noted, calls come from the whole dose curve; as a rule, active = well fitted inhibition curve with a large enough effect; inconclusive = small, poorly fitted or top-dose-only effect, or another doubt; inactive = no such curve, though single readings can be large or run the other way.

For COC(=O)C1CCN(Cc2ccc(C)cc2)CC1 the results were CHX counter 0.2, Pf growth 96h 22.4%, Shiga inhibitor -7.8, HCMV antiviral -5.3 and HCV inh inconclusive.
For O=C(NC(=S)N1CCN(c2ccc(O)cc2)CC1)c1cccs1 the results were CHX counter 23.6*, Pf growth 96h inconclusive, Shiga inhibitor 83.9*, HCMV antiviral -20.4, HCV inh 1.5% and Pf growth 48h 7.6%.
COc1cccc(C(=O)Nc2cc3c(cc2C(=O)c2ccc(C)cc2)OCCO3)c1 was read as HCMV antiviral 7.2.
Screening CN(C)c1ccc(Nc2nc(N)c([N+](=O)[O-])c(N3CCOCC3)n2)cc1 returned CHX counter 4.7, Pf growth 96h 10.4µM*, Shiga inhibitor 34.7, HCMV antiviral inconclusive, HCV inh inconclusive and Pf growth 48h inconclusive.
Screening CC(C)CCn1c(SCc2cccc(F)c2)nc2ccsc2c1=O returned HCMV antiviral 6.1.
For O=C(Nc1cc2c(oc1=O)CCCC2=O)c1cccc(Cl)c1 the results were CHX counter 15.4, Pf growth 96h -15.0%, Shiga inhibitor 61.3*, HCMV antiviral 35.0, HCV inh 14.2% and Pf growth 48h 42.4%.
`O=C(Nc1nc(=O)n(C(=O)C2CC2)s1)c1ccccc1` gave CHX counter 26.8*, Pf growth 96h -7.8%, Shiga inhibitor 1.8, HCMV antiviral -12.7, HCV inh inconclusive and Pf growth 48h -6.2%.
O=C(CC1C(=O)NCCN1Cc1ccc(-c2ccccc2)cc1)NCc1ccccc1 (stereo not drawn) was read as CHX counter -2.8, Pf growth 96h 6.57µM*, Shiga inhibitor -7.2, HCMV antiviral -27.9, HCV inh 2.6% and Pf growth 48h -5.6%.
`CC1CCc2c(sc(NC(=O)COC(=O)c3ccc(O)cc3)c2C#N)C1` (stereo not drawn) gave CHX counter 14.2, Pf growth 96h 42.1%, Shiga inhibitor 10.3, HCMV antiviral 9.0, HCV inh 1.3% and Pf growth 48h 15.4%.
For COc1ccc(-c2csc(NC(=O)c3cccc(N4C(=O)CCC4=O)c3)n2)cc1C the results were CHX counter -1.2, Pf growth 96h -18.3%, Shiga inhibitor 15.1, HCMV antiviral inconclusive and Pf growth 48h -4.9%.
Screening CCN(CC(=O)Nc1ccc(C(C)=O)cc1)CC(=O)Nc1ccccc1C(F)(F)F returned CHX counter -5.5, Pf growth 96h -23.8%, Shiga inhibitor -3.2, HCMV antiviral 34.0, HCV inh 13.1% and Pf growth 48h 9.0%.
COc1ccc(Nc2nc(Cl)nc(Nc3ccc(OC)cc3)n2)cc1 was read as CHX counter 6.3, Pf growth 96h 208.2%, Shiga inhibitor -2.6, HCMV antiviral 4.4, HCV inh inconclusive and Pf growth 48h -2.5%.
For COc1ccc(C2CCCN2C(=S)Nc2ccc(C)cc2Cl)cc1OC (stereo not drawn) the results were CHX counter 42.7, Pf growth 96h 13.9%, Shiga inhibitor 63.8*, HCMV antiviral -38.2, HCV inh inconclusive and Pf growth 48h -26.8%.
CCOc1ccc(Cl)cc1CNCCCSc1ncccn1 was read as CHX counter -0.5, Pf growth 96h 13.1µM*, Shiga inhibitor -0.9, HCMV antiviral -6.1, HCV inh -9.2% and Pf growth 48h 27.1%.
`CC(C)(C)OC(=O)N(Cc1ccccc1)Cc1ccccc1OCc1ccc(NC(=O)C2CCC2)cc1` gave HCMV antiviral -90.2* and HCV inh inconclusive.
Cc1ccc(CNC(=O)N2CCC(CN3CCC(C)CC3)CC2)cc1 was read as HCMV antiviral 13.1.
`CCc1nnc(NC(=O)CSc2ccc(-c3nc4ccc(C)cc4[nH]3)cn2)s1` gave CHX counter 32.5*, Pf growth 96h inconclusive, Shiga inhibitor 50.8*, HCMV antiviral 116.6, HCV inh -0.8% and Pf growth 48h 81.0%.
Screening COc1ccc(C2=NN(C(=O)c3ccc(Cl)c([N+](=O)[O-])c3)C(c3ccccc3)C2)cc1 (stereo not drawn) returned CHX counter -4.2, Pf growth 96h -7.6%, Shiga inhibitor -10.6, HCMV antiviral -11.7, HCV inh inconclusive and Pf growth 48h -13.7%.
Screening CNC[C@H](CC1CCCCC1)NC[C@H](Cc1ccccc1)NCCC12CC3CC(CC(C3)C1)C2 returned CHX counter -8.2, Pf growth 96h 2.08µM*, Shiga inhibitor -17.8, HCMV antiviral -105.0*, HCV inh 1.1%[8.37 µM] and Pf growth 48h inconclusive.
For CCOC(=O)c1c(NC(=O)c2cc(=O)c3ccc(C)cc3o2)sc(C)c1C the results were HCMV antiviral 15.7.
`Cn1c(C(=O)N2CCC(C(=O)N3CCOCC3)CC2)cc2sccc21` gave CHX counter -4.2, Pf growth 96h 11.7µM*, Shiga inhibitor -5.0, HCMV antiviral -4.3, HCV inh 3.5% and Pf growth 48h 24.3%.
Screening CCCCn1c(C)cc2c(c1=O)[C@H]1O[C@](CCCC)(Cc3cc(OC)c(OC)cc31)O2 returned CHX counter -1.1, Pf growth 96h inconclusive, Shiga inhibitor inactive and Pf growth 48h -2.2%[5.75 µM].
Screening CCN(CC)S(=O)(=O)c1ccc(N2CCOCC2)c(NC(=O)C2CCCO2)c1 (stereo not drawn) returned CHX counter -2.3, Pf growth 96h 8.28µM*, Shiga inhibitor -3.3, HCMV antiviral -31.1, HCV inh 5.5% and Pf growth 48h inconclusive.
`Cc1cccc(CN2CCC(C(N)=O)CC2)c1` gave CHX counter -2.0, Pf growth 96h inconclusive, Shiga inhibitor -17.5, HCMV antiviral -3.1 and HCV inh 24.6%.
Screening N#Cc1cc(-c2ccccc2)cn(Cc2c(Cl)cccc2Cl)c1=O returned CHX counter 0.5, Pf growth 96h 1.65µM*, Shiga inhibitor -7.6, HCMV antiviral inconclusive, HCV inh -3.3% and Pf growth 48h inconclusive.
For COCCN1CN(S(=O)(=O)c2cccc(Cl)c2)c2nc3ccccc3nc21 the results were CHX counter -3.6, Pf growth 96h inconclusive, Shiga inhibitor 2.5, HCMV antiviral 17.9, HCV inh 3.0% and Pf growth 48h inconclusive.
For C=CCC1(CC=C)CCCN1C(=O)c1cc(COc2ccc(C)nc2)on1 the results were CHX counter 21.3*, Pf growth 96h -5.5%, Shiga inhibitor 78.3*, HCMV antiviral -75.6*, HCV inh 0.794µM* and Pf growth 48h inconclusive.
Cc1ccc(OCc2cc(C(=O)N3CCCC3)no2)cn1 was read as CHX counter 44.1*, Pf growth 96h 14.6%, Shiga inhibitor 74.2*, HCMV antiviral 43.4, HCV inh inconclusive and Pf growth 48h 84.4%.
Screening Cc1ccccc1NC(=O)c1cc([N+](=O)[O-])ccc1NCCN1C(=O)CCC1=O returned CHX counter -1.9, Pf growth 96h inconclusive, Shiga inhibitor 30.6, HCMV antiviral 3.6, HCV inh 18.6% and Pf growth 48h -20.0%.
For O=C(Nc1ccc(Cl)cc1)c1ccc2nsnc2c1 the results were CHX counter 35.2*, Pf growth 96h 8.9%, Shiga inhibitor 96.8*, HCMV antiviral 8.9, HCV inh -14.9% and Pf growth 48h 357.0%.
